This is an account of results in PubChem BioAssay (NCI).

SMILES strings stand for the structures. Compounds without any hit were thinned out: in the full panel of roughly 83,000, 20% have a hit.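 Compound tested at a single concentration for 48 hours in 96-well plates; a percent growth value below 10 was scored as active.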 Unmarked numbers belong to inactive results. Calls of active or inactive are those of the source.

For this experiment, the system named is HL-60(TB) leukemia. Put plainly: NCI-60 one-dose screen, 48 h (100 = growth as untreated, 0 = no growth, -100 = all killed). The following applies: 10 µM unless noted.
On to `CC(=O)O[C@H]1CC[C@@]2(C)C(=CC[C@@H]3[C@@H]2CC[C@]2(C)C(=O)N(O)C(=O)C[C@@H]32)C1`, for which the growth is 105%.
Then `COC(=O)c1nc(-c2ccccc2)oc1S(=O)(=O)NCC(c1ccc(Cl)cc1)N1CCCCC1` (stereo not given), with 17.5%; and `O=c1oc2ccc(Br)cc2c(=O)n1-c1ccc(Br)cc1F`, with -39.1% (active); and `COC1C(O)CC(OC2CC(OC3CC(O[C@@H]4C(=O)c5c(cc6cc(OC7CC(OC8CC(O)C(O)C(C)O8)C(O)C(C)O7)c(C)c(O)c6c5O)CC4[C@H](OC)C(=O)O)OC(C)C3O)OC(C)C2O)OC1C` (stereo not given in full), with 60.5%.
As for `CC(C)C(=O)Nc1nc2c(s1)CCCc1ccn(S(=O)(=O)c3ccccc3)c1-2`, the growth was 83.8%.
Then `CCCCC(CCc1ccccn1)C(=O)c1ccccc1` (stereo not given), with 110%.
In the case of `Cc1cccc(N2CCN(C(=S)c3ccc4c(c3)OCO4)CC2)c1`, the growth was -20% (active).
On to `O=C(CC1Sc2ccccc2NC1=O)NNc1ccc(F)cc1` (stereo not given), for which the growth is 14.3%.
As for `Cc1ccc(N=C=C(c2ccccc2)c2ccccc2)cc1`, the growth was 18.6%.
`COc1ccc(Nc2nc(SC)nc(-c3cccc([N+](=O)[O-])c3)c2C#N)cc1`: the growth is 112%.
`COC(=O)[C@H]1Cc2c([nH]c3ccccc23)[C@@H](c2cccs2)N1`: the growth is 99.7%.
For `C=CC(=O)Nc1ccc(Oc2nccc(Nc3nnc(-c4ccc(C)cc4)s3)n2)cc1`, the growth is 41.6%.
Regarding `CCCCC(CCCCCC(CCCC)C1NC(C)Cc2cc(OC)c(OC)cc21)C1NC(C)Cc2cc(OC)c(OC)cc21` (stereo not given), the growth was -79.7% (active).
For `O=Cc1ccc(-c2cn3ccnc3c(-c3ccc4ncn(Cc5ccccc5)c4c3)n2)cc1` the value was 83.5%.
Then `Cc1ccnc2c(NC(C)CCCN)cc(O)c(O)c12` (stereo not given), with 7.56% (active); and `O=C(Nc1ccc(-c2nc3ccc(NC(=O)c4ccc(Cl)cc4)cc3[nH]2)cc1)c1ccc(Cl)cc1`, with -45.9% (active).
Then `COC(=O)[C@]12CC[C@@H](C(C)=O)[C@@H]1[C@H]1CC[C@@H]3[C@@]4(C)C/C(=C/c5cccnc5)C(=O)C(C)(C)[C@@H]4CC[C@@]3(C)[C@]1(C)CC2`, with -2.67% (active); and `COc1ccc2cc(-c3ccc(-c4ccc(C(=N)N)s4)s3)ccc2c1`, with 36.5%.
Consider `O=[N+]([O-])c1ccc(-n2[nH]nnc2=S)cc1`, for which the growth was 105%.
For the compound `CC1OC(n2c3ccccc3c3c4c(c5c6ccccc6[nH]c5c32)C(=O)N(CCN2CCOCC2)C4=O)CC(O)C1O` (stereo not given), the growth was 24.3%.
Then `NC(=O)c1cccc(-n2ccc3cc(NC(=O)c4ccc(N5CCOCC5)c(C(F)(F)F)c4)ccc32)n1`, with 51.1%; and `O=C(/C=C/c1ccccc1)n1c(-c2ccc(Cl)cc2)nc2ccccc21`, with -3.97% (active); and `O=C(O)c1ccc(N=CC(=O)c2ccc(-c3ccccc3)cc2)cc1`, with 77.4%.
Then `CCOC(=O)C/C(=C\c1ccccc1)C(C)=O`, with 98.5%; and `COC(=O)[C@]12CC[C@@H](C)[C@H](C)[C@@H]1C1=CC[C@@H]3[C@@]4(C)C(C=O)=C[C@@](C)(CO)C4=CC[C@@]3(C)[C@]1(C)CC2`, with 16.1%.
Consider `Cc1cc(NCCN(C(C)C)C(C)C)nc(/N=C(\N)Nc2ccc(Cl)c(C(F)(F)F)c2)n1`, for which the growth was -87.9% (active).
`CN1CCOCCOCCOc2ccccc2NC(=O)c2nc(cnc2N)-c2ccc(cc2)S1(=O)=O`: the growth was -22.2% (active).
Take `COc1ccc(C2SCC(=O)N2NC(=O)c2ccc(NC(=O)c3ccccn3)cc2)cc1OC` (stereo not given): the growth is 110%.
Take `CC(=O)/C(=C/c1ccc([N+](=O)[O-])cc1)C(=O)c1ccccc1`: the growth was 41.9%.
Then `NC(=O)NS(=O)(=O)c1ccc(N2N=C(C(F)(F)F)CC2c2cc(C(F)(F)F)cc(C(F)(F)F)c2)cc1` (stereo not given), with 38.7%; and `Cc1ncc(C(=O)Nc2ccc(CN3CCN(C)CC3)c(C(F)(F)F)c2)cc1C#Cc1cnc(N)c2ccncc12`, with -52.8% (active).
For `CC(=O)c1cc2c(N)c(C(=O)Nc3cccc4ccccc34)sc2nc1C` the value was -10.7% (active); for `CC(=O)C(C(C)=O)C(c1ccccc1)C(C(C)=O)C(C)=O`, 98.5%; for `N#Cc1cnc2cc(OC[C@@H](O)CO)c(NC(=O)C3CCCC3)cc2c1Nc1ccc(OCc2cccc(F)c2)c(Cl)c1`, -28.8% (active).
Then `CCOC(=O)c1cc(C#N)n2ncc3ccccc3c12`, with 105%; and `CCN(CC)CCOc1ccc2c(-c3ccccc3)c(-c3ccc(OC)cc3)c(=O)oc2c1`, with 48.8%.
`O=c1c2cccc3c(Nc4ccc(Br)cn4)ccc(c32)c2nc3ccccc3n12`: the growth is 128%.
For `Cc1ccc(/C=C/c2c(C(=O)/C=C/c3ccccc3)c(C)nc3ccccc23)cc1` the value was 14.8%; for `COc1ccc(-c2cn(-c3ccc(Cl)cc3)c(=S)[nH]2)cc1OC`, 56.1%; for `NS(=O)(=O)Oc1ccc(NC(=O)C23CC4CC(CC(C4)C2)C3)cc1Cl`, 100%.
